# Laboratory results as given in PubChem BioAssay (NCATS).
# Several values for one entry are separate records, joined by “and”; a condition that tells them apart may be missing. Identical values can stand only once. Results filed as inconclusive are left out. A number with no mark means an inactive call. Activity calls are given as the source filed them. The call rests on the fitted dose curve; in most records, active means well fitted curve in the direction sought with a large enough effect; inconclusive means small, poorly fitted or top-dose-only effect, or another doubt; inactive means no such curve, though single readings can be large; an effect the other way counts as inactive or inconclusive.
# How the values were obtained:
# [1] = Viability qHTS for spleen associated tyrosine kinase inhibitor (SYKi) drug resistant MV4-11 cells (AID 1963824); settings: SYKi-resistant MV4-11 viability, CellTiter-Glo, 72 h; series mostly up to 45 µM; further: nearly all actives have a fitted effect of over 35% in size
# How it was run: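 CellTiter-Glo luminescence, read 10 min after reagent addition, reports viability after a 72 hr compound exposure. Cells are an MV4-11 line made resistant to SYK inhibition, seeded at 500 per well onto compound-containing plates.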
# [2] = Cellular viability qHTS for adrenocortical cancer (ACC) cell line SW-13 (AID 1963989); settings: SW-13 ACC cells viability, CellTiter-Glo, 48 h; activity (max response): stronger effect = lower value; further: nearly all actives have a fitted effect of over 65% in size;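 on activity (max response): cells grown in serum-free medium with ITS supplement; on the % scale 0 is the no-effect control and ±100 the full control effect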
# How it was run: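 SW-13 cells in ITS-supplemented serum-free DMEM were plated overnight, then exposed for 48 h at 37C to compound titrations (up to 46 uM final). Viability was read by CellTiter-Glo luminescence; four-parameter logistic fits gave IC50 and efficacy.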
# [3] = Cellular viability qHTS for adrenocortical cancer (ACC) cell line NCI-H295R (AID 1963990); settings: CellTiter-Glo ATP luminescence, 48 h; series mostly up to 46.1 µM; further: nearly all actives have a fitted effect of over 60% in size
# How it was run: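 Luminescent ATP read-out (CellTiter-Glo, 20 min RT) after 48 h drug exposure of NCI-H295R cells; a titration up to 46 uM final. Data normalized to doxorubicin (100% inhibition) and DMSO (0%); 4-parameter fit gives IC50, max response.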
# Potency means the concentration at half of the fitted maximal effect.
SMILES,Potency [1],activity (max response) [2],Potency [3],Potency [2]
CC(=O)CC/C=C(\C)CC/C=C(\C)CC/C=C(\C)CCC=C(C)C,inactive,9.79%,inactive,–
CC1CC(OC(=O)c2ccccc2O)CC(C)(C)C1 (stereo not drawn),inactive,10.4%,inactive,–
C/C=C(/C(=C/C)c1ccc(O)cc1)c1ccc(O)cc1,14.8 µM (active),–,23.1 µM (active) and 6.31 µM (active),14.1 µM (active)
CN=C(NC#N)NCCSCc1csc(N=C(N)N)n1,inactive,7.67%,inactive,–
C=C[C@H]1CN2CCC1C[C@@H]2C(O)c1ccnc2ccc(OC)cc12 (stereo partly drawn),14.8 µM (active),3.34%,inactive,–
C#C[C@]1(O)CC[C@H]2[C@@H]3CCc4cc(OC)ccc4[C@H]3CC[C@@]21C,13.3 µM (active),5.57% and 4.24%,inactive,–
CN(C)[C@@H]1C(=O)C(C(N)=O)=C(O)[C@@]2(O)C(=O)C3=C(O)c4c(O)ccc(Cl)c4[C@@H](O)[C@H]3C[C@@H]12,8.41 µM (active),-3.2%,inactive,–
CCCCC(CC)COC(=O)c1ccccc1C(=O)O (stereo not drawn),19.7 µM (active),6.28%,inactive,–
C=CC(=O)Nc1cccc(Oc2nc(Nc3ccc(N4CCN(C)CC4)c(F)c3)nc3[nH]ccc23)c1,0.525 µM (active),–,8.91 µM (active),2.82 µM (active)
CCOC(=O)NNc1ccc(N(CC)CC(C)O)nn1 (stereo not drawn),inactive,-8.2%,inactive,–
COCCc1ccc(OCC(O)CNC(C)C)cc1 (stereo not drawn),inactive,-3.54%,inactive,–
Cc1cc(/C=c2/sc3nc4ccccc4n3c2=O)c(C)n1-c1ccccc1,10.5 µM (active),-15.5%,inactive,–
CN(C)C1CCN(C(=O)c2ccc(NC(=O)Nc3ccc(-c4nc(N5CCOCC5)nc(N5CCOCC5)n4)cc3)cc2)CC1,0.0184 µM (active),–,2.24 µM (active),0.251 µM (active)
CC(=O)OC(C)OC(=O)C(C)c1ccc(-c2ccccc2)c(F)c1 (stereo not drawn),inactive,9.22%,inactive,–
COc1ccc(Cl)c(Nc2nc3ccccc3nc2NS(=O)(=O)c2cccc(NC(=O)C(C)(C)N)c2)c1,8.2 µM (active),–,20 µM (active),25.1 µM (active)
CC1c2cccc(O)c2C(O)=C2C(=O)C3(O)C(O)=C(C(N)=O)C(=O)C(N(C)C)C3C(O)C21 (stereo not drawn),11.8 µM (active),8.67%,inactive,–
O=C(CS(=O)Cc1ccco1)NC/C=C\COc1cc(CN2CCCCC2)ccn1 (stereo not drawn),inactive,2.9%,inactive,–
O=C(Nc1ccc(Cl)cc1)Nc1ccc(Cl)c(C(F)(F)F)c1,7.5 µM (active),–,1.84 µM (active),2.91 µM (active)
Nc1ccc(C(=O)N2CC3CC(CN(Cc4ccccc4)C3)C2)cc1,inactive,7.04%,inactive,–
C[C@@H](C1=C(CCN(C)C)Cc2ccccc21)c1ccccn1,inactive,-0.59%,inactive,–
C[C@H]1CNCCCN1S(=O)(=O)c1cccc2cncc(F)c12,inactive,-17.2%,inactive,–
O=C(/C=C/c1ccc(CN(CCO)CCc2c[nH]c3ccccc23)cc1)NO,0.059 µM (active),–,0.562 µM (active),0.708 µM (active)
C[C@]12C=CC(=O)C=C1[C@@H](F)C[C@@H]1[C@@H]2[C@@H](O)C[C@@]2(C)[C@H]1CC[C@]2(O)C(=O)CO,inactive,7.4%,inactive,–
CC[C@]12CCCN3CCc4c(n(c5ccccc45)C(=O)C1)[C@@H]32,8.41 µM (active) and 23.1 µM (active),–,5.8 µM (active),–
CCOC(=O)N[C@@H]1CC[C@@H]2[C@@H](C1)C[C@H]1C(=O)O[C@H](C)[C@H]1[C@H]2/C=C/c1ccc(-c2cccc(F)c2)cn1,13.2 µM (active),-18%,inactive,–
O=C1NC(=O)/C(=C/c2ccc3nccc(-c4ccncc4)c3c2)S1,820 nM (active) and 525 nM (active),–,0.631 µM (active),1 µM (active)
COc1nc(OCc2cccc(-c3ccccc3)c2C)ccc1CNCCNC(C)=O,3.72 µM (active),–,6.31 µM (active),7.94 µM (active)
CC1(C)CC[C@]2(C(=O)O)CC[C@]3(C)C(=CC[C@@H]4[C@@]5(C)C[C@@H](O)[C@H](O)C(C)(C)[C@@H]5CC[C@]43C)[C@@H]2C1,18.6 µM (active),-1.16%,inactive,–
